POLK inh – qHTS for Inhibitors of Polymerase Kappa. purified Pol kappa, fluorescent DNA synthesis assay, 10 min. 400,000 compounds, 0.53% hits. Potency, µM (top dose mostly 107 µM), for inactives: top-dose activity, negative = inhibition, usual class: inhibitors. AID 588579, 2011. DNA polymerase kappa (Homo sapiens), Q9UBT6; further: on the % scale 0 is the no-effect control and ±100 the full control effect
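Kinetic fluorescence readout at 0 and 10 min followed reaction start with substrate at 50 nM final. Beforehand, enzyme (10 nM Pol kappa) stood 15 min with compound at room temperature; buffer-only wells were negative controls.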
POLB inh – qHTS Assay for Inhibitors of DNA Polymerase Beta; P06746; Pol beta primer extension/strand displacement, fluorescence kinetic; Potency, µM (top dose mostly 114 µM), without a hit: at the top dose activity change, negative = inhibition, hits mostly inhibitors; 340,000 compounds, 1.3% hits; AID 485314, 2010; further: on the % scale 0 is the no-effect control and ±100 the full control effect
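Values derive from four-parameter Hill fits of normalized kinetic data: reads at 0 and 10 min following addition of 50 nM substrate to 10 nM Pol beta preincubated 15 min with compound.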
FEN1 inhibitor – qHTS Assay for the Inhibitors of Human Flap endonuclease 1 (FEN1). P39748. Recombinant FEN1 flap cleavage, fluorescence, 15 min. Potency, µM (top dose mostly 114 µM), for the others: at the top dose activity change, negative = inhibition, actives largely listed as inhibitors. 390,000 compounds, 0.35% hits. AID 588795, 2011; further: on the % scale 0 is the no-effect control and ±100 the full control effect; nearly all actives have a fitted effect of over 65% in size
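With each library titrated from low to high concentration, compounds met 10 nM FEN1 for 15 min at room temperature before 50 nM substrate was added; readings at 0 and 15 min fed four-parameter Hill curve fits.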
WRN helicase inh – qHTS for Inhibitors of WRN Helicase | Potency, µM (highest dose often 114 µM), without a hit: top-dose activity change, negative = inhibition, usual class: inhibitors | WRN helicase unwinding, fluorescent forked duplex, kinetic | Bifunctional 3'-5' exonuclease/ATP-dependent helicase WRN (Homo sapiens), Q14191 | AID 651768, 2012 | 360,000 compounds, 0.46% hits; further: on the % scale 0 is the no-effect control and ±100 the full control effect; nearly all actives have a fitted effect of over 55% in size
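Fluorescence dequenching readout, ex 525 nm/em 598 nm, kinetic mode: forked duplex DNA (100 nM final) with adjacent fluorophore and quencher unwound by WRN (20 nM final) with 2 mM ATP. Compound preincubation 15 min, room temperature.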
POLH inh – qHTS for Inhibitors of Polymerase Eta; Potency, µM (doses to about 114 µM), without a hit: at the top dose activity change, negative = inhibition, usual class: inhibitors; DNA polymerase eta (Homo sapiens), Q9Y253; recombinant Pol eta, fluorescent DNA replication assay; 390,000 compounds, 1.2% hits; AID 588591, 2011; further: on the % scale 0 is the no-effect control and ±100 the full control effect
Target sequence (Q9Y253 whole entry, looked up): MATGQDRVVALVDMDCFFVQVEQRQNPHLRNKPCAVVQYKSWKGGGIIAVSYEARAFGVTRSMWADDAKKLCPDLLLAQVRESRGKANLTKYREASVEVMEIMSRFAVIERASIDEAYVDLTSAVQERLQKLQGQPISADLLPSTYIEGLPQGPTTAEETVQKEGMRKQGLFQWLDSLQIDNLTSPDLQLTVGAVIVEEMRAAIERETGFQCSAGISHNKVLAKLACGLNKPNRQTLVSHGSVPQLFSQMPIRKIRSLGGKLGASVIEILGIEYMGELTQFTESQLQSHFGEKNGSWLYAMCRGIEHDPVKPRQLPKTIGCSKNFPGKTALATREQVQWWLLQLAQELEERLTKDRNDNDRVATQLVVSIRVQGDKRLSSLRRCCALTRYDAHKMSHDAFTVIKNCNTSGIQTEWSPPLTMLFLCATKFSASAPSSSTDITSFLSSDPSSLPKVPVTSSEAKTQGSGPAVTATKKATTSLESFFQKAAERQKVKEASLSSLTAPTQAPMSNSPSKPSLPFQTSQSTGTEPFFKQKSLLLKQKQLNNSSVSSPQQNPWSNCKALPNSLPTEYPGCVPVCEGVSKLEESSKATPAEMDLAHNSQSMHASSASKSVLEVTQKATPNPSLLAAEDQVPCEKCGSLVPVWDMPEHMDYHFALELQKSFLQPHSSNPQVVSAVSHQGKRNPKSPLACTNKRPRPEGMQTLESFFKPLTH
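Pol eta at 10 nM preincubated with compounds 15 min at room temperature; reaction started with fluorescent substrate (50 nM final) and read kinetically at 0 and 10 min.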
Pol iota inh – qHTS for Inhibitors of Polymerase Iota; DNA polymerase iota (Homo sapiens), Q9UNA4; Pol iota fluorescent replication assay, 10 min; Potency, µM (doses to about 115 µM), inactives show at the highest dose activity, negative = inhibition, most hits filed as inhibitors; 390,000 compounds, 1% hits; AID 588590, 2011
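Pol iota at 10 nM preincubated 15 min with compounds at room temperature; reaction started with fluorescent substrate, 50 nM final. Fluorescence read kinetically at 0 and 10 min; buffer-only wells as negative control.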
Starred values were filed as active, the others as inactive; [ ] = dose if it differs, or a comment. An excerpt weighted towards active compounds, which were near 2.4% of everything screened. The call rests on the fitted dose curve; in most records, active means well fitted curve in the direction sought with a large enough effect; inconclusive means small, poorly fitted or top-dose-only effect, or another doubt; inactive means no such curve, though single readings can be large; an effect the other way counts as inactive or inconclusive. Potency means the concentration at half of the fitted maximal effect.

C=C1Nc2ccccc2C(=O)N1c1ccc(C(=O)N2CCN(C(=O)c3ccco3)CC2)cc1 was read as POLK inh 3%, FEN1 inhibitor -2% and Pol iota inh 25%.
O=c1c(-c2cccs2)nc2cnc(N3CCNCC3)nc2n1C1CC1 was read as POLK inh -2%[60.1 µM].
For Oc1ccc(Cl)cc1C1C=C(c2ccc3c(c2)OCO3)NC(c2cc(Br)ccc2F)N1 (configuration not stated) the results were POLK inh -100%, FEN1 inhibitor inconclusive and Pol iota inh inconclusive.
Screening Oc1c(Br)cc(/C=N/n2c(-c3ccccc3)n[nH]c2=S)c(Br)c1O returned POLB inh 0.25µM*.
`CSCC[C@H](NC(=O)[C@H](CC(C)C)NC(=O)[C@@H]1CCCN1C(=O)[C@H](Cc1ccccc1)NC(=O)[C@H](Cc1ccccc1)NC(=O)[C@H](CCC(N)=O)NC(=O)[C@H](CCC(N)=O)NC(=O)[C@@H]1CCCN1C(=O)[C@H](CCCCN)NC(=O)[C@@H]1CCCN1C(=O)[C@@H](N)CCCN=C(N)N)C(N)=O` gave POLK inh 13%[60.1 µM].
COc1ccc(-c2nc(N3CCN(S(=O)(=O)c4ccccc4)CC3)c3ccccc3n2)cc1 was read as POLK inh 0%, FEN1 inhibitor 11% and Pol iota inh -13%.
COc1ccc2cc(/C=C3\SC(=S)NC3=O)c(N3CCOCC3)nc2c1 was read as POLK inh -25%, POLB inh inconclusive, FEN1 inhibitor inconclusive, WRN helicase inh -7%[11.6 µM], POLH inh 20µM* and Pol iota inh -6%.
`O=S(=O)(O)c1ccc(NN=Cc2ccccc2O)cc1` gave POLK inh -5%, FEN1 inhibitor -2%, WRN helicase inh -9%[11.6 µM], POLH inh 32µM* and Pol iota inh inconclusive.
CN(Cc1ccc(F)cc1)S(=O)(=O)c1nnc(NC(=O)c2ccc(F)cc2)s1 was read as POLK inh 3%, POLB inh 1%, FEN1 inhibitor -1%, POLH inh -11% and Pol iota inh 25%.
CCOc1ccc(/C=N/NC(=O)c2cc(-c3ccco3)nc3ccccc23)cc1 was read as POLK inh -4%, POLB inh 15%, FEN1 inhibitor 13%, WRN helicase inh -14%, POLH inh -7% and Pol iota inh inconclusive.
N[C@@H](COC(c1cccc(F)c1)c1ccccc1OCc1ccccc1)C(=O)O (some centres not stated) was read as POLK inh -14%[60.1 µM].
For COc1ccc2nnc(-c3ccccc3)n2n1 the results were POLK inh -19%, POLB inh -1%, FEN1 inhibitor -15%, WRN helicase inh -15%[11.6 µM], POLH inh -2% and Pol iota inh 89µM*.
CCOC(=O)c1ccc(N2C(=O)C3CC=CCC3C2=O)cc1 (configuration not stated) was read as POLK inh -9%, POLB inh -2%, FEN1 inhibitor -2%, WRN helicase inh -11%, POLH inh -7% and Pol iota inh 89µM*.
Screening COc1ccc(C(=O)COC(=O)CCN2C(=O)C3CC=CCC3C2=O)c(OC)c1 (configuration not stated) returned POLK inh -12%, FEN1 inhibitor 23%, WRN helicase inh 4%[11.6 µM], POLH inh inconclusive and Pol iota inh 40µM*.
`COc1cc(=O)n(C)c2c(OC[C@@H](O)C(C)(C)O)cccc12` gave POLK inh -3%[12 µM].
O=C(Nc1ccc2cn[nH]c2c1)c1c(Cl)cccc1Cl was read as POLK inh -9%, POLB inh -8%, FEN1 inhibitor -8%, WRN helicase inh -6%, POLH inh -10% and Pol iota inh 16%.
For CC1=NN(c2nc(-c3ccc(C)cc3)cs2)C(=O)C1N=Nc1cccc(O)c1 (configuration not stated) the results were POLK inh inconclusive, POLB inh 13µM*, FEN1 inhibitor -4%, WRN helicase inh -33%, POLH inh inconclusive and Pol iota inh inconclusive.
`CCC(C(=O)NCCCN(CC)CC)n1ncn2c(cc3occc32)c1=O` (configuration not stated) gave POLK inh -12%, POLB inh 15%, FEN1 inhibitor -5% and Pol iota inh 19%.
Screening COc1cccc(C(=O)Oc2ccc(/C=N/Nc3ccc(C(=O)O)cc3)cc2OC)c1 returned POLK inh 3%, POLB inh 28%, FEN1 inhibitor 2%, WRN helicase inh -8%[57.1 µM], POLH inh -4% and Pol iota inh -10%.
For O=C(Nc1cccc(S(=O)(=O)Nc2ccccc2F)c1)c1ccc2ccccc2n1 the results were POLK inh -11%, POLB inh 4%, FEN1 inhibitor inconclusive, WRN helicase inh -23%, POLH inh -4% and Pol iota inh inconclusive.
For COc1ccc(/C=C/c2cc[n+](C)c3ccccc23)cc1OC the results were POLK inh inconclusive, FEN1 inhibitor 45µM* and Pol iota inh inconclusive.
For CSCC[C@H](NC(=O)[C@H](CC(C)C)NC(=O)CNC(=O)[C@@H]1CCCN1C(=O)[C@H](Cc1ccccc1)NC(=O)[C@H](Cc1ccccc1)NC(=O)[C@H](CC(=O)O)NC(=O)[C@H](Cc1cnc[nH]1)NC(=O)[C@H](CCSC)NC(=O)[C@@H](N)CC(=O)O)C(N)=O the results were POLK inh 12%[60.1 µM].
COc1cc(/C=N/Nc2nc3ccccc3s2)cc([N+](=O)[O-])c1O was read as POLK inh -6%, POLB inh 22µM*, FEN1 inhibitor 45µM*, WRN helicase inh inconclusive, POLH inh 56µM* and Pol iota inh -8%.
For Cc1ccc(NC(=O)Nc2ccc3c(c2)N(C)C(=O)CS3)nc1 the results were POLK inh -2%, POLB inh inconclusive, FEN1 inhibitor 3%, WRN helicase inh -17%[57.1 µM], POLH inh -29% and Pol iota inh 89µM*.
For O=C(O)c1ccc2c(ccc3nn(-c4ccc(/C=C/c5ccc(-n6nc7ccc8cc(C(=O)O)ccc8c7n6)cc5[S+](=O)([O-])[O-])c([S+](=O)([O-])[O-])c4)nc32)c1 the results were POLK inh 1.8µM*, FEN1 inhibitor 3.2µM* and Pol iota inh inconclusive.
Screening Cc1ccc2c(c1)C(=O)OC(C(=O)Nc1ccc(C(=O)O)cc1)C2 (configuration not stated) returned POLK inh -24%, POLB inh 11%, FEN1 inhibitor -9%, POLH inh -1% and Pol iota inh 89µM*.
For O=C(O)C=Cc1ccc(Cn2ccnc2)cc1 the results were POLK inh -11%[19.4 µM].

Screens: PubChem, National Center for Advancing Translational Sciences (NCATS)
